# In the supplement of paper PMC4466140:
# Tests used:
# Experiment in all cases: SPOT peptide array binding signal intensity (averaged, normalized) (arbitrary units (background-subtracted, floor 0; scale differs between SH3 domains)); higher = stronger binding of the SH3 domain to the peptide
# AgAbp1 = target: AgAbp1
# In short: (§1)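 GST-fused SH3 domains, from four yeast species, were produced in E. coli BL21(DE3) and captured on glutathione Sepharose. Membranes of cellulose carrying synthetic 15-mer peptides, in which cysteines had been replaced by serines, were exposed to each domain at 10 μg/ml overnight at 4°C in TBS-based blocking buffer. After anti-GST antibody, an HRP anti-mouse secondary and luminol, spots were imaged and quantified using Genespotter. Binding signal is normalized and background-subtracted spot intensity, averaged over replicates, in arbitrary units that differ between domains.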
# AgBbc1 = target: AgBbc1
# In short: as §1
# AgBem1-D1 = target: AgBem1-D1
# In short: as §1
# AgBzz1-D1 = target: AgBzz1-D1
# In short: as §1
# AgBzz1-D2 = target: AgBzz1-D2
# In short: as §1
# AgCyk3 = target: AgCyk3
# In short: as §1
# AgFus1 = target: AgFus1
# In short: as §1
# AgHof1 = target: AgHof1
# In short: as §1
# AgHse1 = target: AgHse1
# In short: as §1
# AgLsb1 = target: AgLsb1
# In short: as §1
# AgLsb4 = target: AgLsb4
# In short: as §1
# AgMyo5 = target: AgMyo5
# In short: as §1
# AgNbp2 = target: AgNbp2
# In short: as §1
# AgRvs167 = target: AgRvs167
# In short: as §1
# AgSho1 = target: AgSho1
# In short: as §1
# AgSla1-D1-D2 = target: AgSla1-D1-D2
# In short: as §1
# AgSla1-D3 = target: AgSla1-D3
# In short: as §1
# CaAbp1-D1 = target: CaAbp1-D1
# In short: as §1
# CaAbp1-D2 = target: CaAbp1-D2
# In short: as §1
# CaBbc1 = target: CaBbc1
# In short: as §1
# CaBem1-D1 = target: CaBem1-D1
# In short: as §1
# CaBzz1-D1 = target: CaBzz1-D1
# In short: as §1
# CaBzz1-D2 = target: CaBzz1-D2
# In short: as §1
# CaCyk3 = target: CaCyk3
# In short: as §1
# CaFus1 = target: CaFus1
# In short: as §1
# CaHof1 = target: CaHof1
# In short: as §1
# CaHse1 = target: CaHse1
# In short: as §1
# CaLsb1 = target: CaLsb1
# In short: as §1
# CaLsb4 = target: CaLsb4
# In short: as §1
# CaMyo5 = target: CaMyo5
# In short: as §1
# CaNbp2 = target: CaNbp2
# In short: as §1
# CaRvs167 = target: CaRvs167
# In short: as §1
# CaRvs167-3 = target: CaRvs167-3
# In short: as §1
# CaSho1 = target: CaSho1
# In short: as §1
# CaSla1-D1-D2 = target: CaSla1-D1-D2
# In short: as §1
# CaSla1-D3 = target: CaSla1-D3
# In short: as §1
# ScAbp1 = target: ScAbp1
# In short: as §1
# ScBbc1 = target: ScBbc1
# In short: as §1
# ScBem1-D1 = target: ScBem1-D1
# In short: as §1
# ScBzz1-D1 = target: ScBzz1-D1
# In short: as §1
# ScBzz1-D2 = target: ScBzz1-D2
# In short: as §1
# ScCyk3 = target: ScCyk3
# In short: as §1
# ScFus1 = target: ScFus1
# In short: as §1
# ScHof1 = target: ScHof1
# In short: as §1
# ScHse1 = target: ScHse1
# In short: as §1
# ScLsb1 = target: ScLsb1
# In short: as §1
# ScLsb2 = target: ScLsb2
# In short: as §1
# ScLsb3 = target: ScLsb3
# In short: as §1
# ScLsb4 = target: ScLsb4
# In short: as §1
# ScMyo3 = target: ScMyo3
# In short: as §1
# ScMyo5 = target: ScMyo5
# In short: as §1
# ScNbp2 = target: ScNbp2
# In short: as §1
# ScPex13 = target: ScPex13
# In short: as §1
# ScRvs167 = target: ScRvs167
# In short: as §1
# ScSho1 = target: ScSho1
# In short: as §1
# ScSla1-D1-D2 = target: ScSla1-D1-D2
# In short: as §1
# ScSla1-D3 = target: ScSla1-D3
# In short: as §1
# SpAbp1-D1 = target: SpAbp1-D1
# In short: as §1
# SpBbc1 = target: SpBbc1
# In short: as §1
# SpBzz1-D1 = target: SpBzz1-D1
# In short: as §1
# SpBzz1-D2 = target: SpBzz1-D2
# In short: as §1
# SpCyk3 = target: SpCyk3
# In short: as §1
# SpHof1 = target: SpHof1
# In short: as §1
# SpHof1-2 = target: SpHof1-2
# In short: as §1
# SpHof1-3 = target: SpHof1-3
# In short: as §1
# SpHse1 = target: SpHse1
# In short: as §1
# SpLsb1 = target: SpLsb1
# In short: as §1
# SpLsb4 = target: SpLsb4
# In short: as §1
# SpMyo1 = target: SpMyo1
# In short: as §1
# SpNbp2 = target: SpNbp2
# In short: as §1
# SpPex13 = target: SpPex13
# In short: as §1
# SpRvs167 = target: SpRvs167
# In short: as §1
# SpSla1-D1-D2 = target: SpSla1-D1-D2
# In short: as §1
# SpSla1-D3 = target: SpSla1-D3
# In short: as §1
binder,measurement,setting,value
NPTKSPPPPPSPSTM,SPOT peptide array binding signal intensity,AgAbp1,≤ 0
same,SPOT peptide array binding signal intensity,AgBbc1,≤ 0
same,SPOT peptide array binding signal intensity,AgBem1-D1,26
same,SPOT peptide array binding signal intensity,AgBzz1-D1,126
same,SPOT peptide array binding signal intensity,AgBzz1-D2,63.5
same,SPOT peptide array binding signal intensity,AgCyk3,≤ 0
same,SPOT peptide array binding signal intensity,AgFus1,≤ 0
same,SPOT peptide array binding signal intensity,AgHof1,7
same,SPOT peptide array binding signal intensity,AgHse1,16
same,SPOT peptide array binding signal intensity,AgLsb1,1.25
same,SPOT peptide array binding signal intensity,AgLsb4,≤ 0
same,SPOT peptide array binding signal intensity,AgMyo5,232
same,SPOT peptide array binding signal intensity,AgNbp2,≤ 0
same,SPOT peptide array binding signal intensity,AgRvs167,≤ 0
same,SPOT peptide array binding signal intensity,AgSho1,≤ 0
same,SPOT peptide array binding signal intensity,AgSla1-D1-D2,≤ 0
same,SPOT peptide array binding signal intensity,AgSla1-D3,128
same,SPOT peptide array binding signal intensity,CaAbp1-D1,7
same,SPOT peptide array binding signal intensity,CaAbp1-D2,≤ 0
same,SPOT peptide array binding signal intensity,CaBbc1,≤ 0
same,SPOT peptide array binding signal intensity,CaBem1-D1,5
same,SPOT peptide array binding signal intensity,CaBzz1-D1,3240
same,SPOT peptide array binding signal intensity,CaBzz1-D2,1620
same,SPOT peptide array binding signal intensity,CaCyk3,7.5
same,SPOT peptide array binding signal intensity,CaFus1,60
same,SPOT peptide array binding signal intensity,CaHof1,≤ 0
same,SPOT peptide array binding signal intensity,CaHse1,4
same,SPOT peptide array binding signal intensity,CaLsb1,0.5
same,SPOT peptide array binding signal intensity,CaLsb4,≤ 0
same,SPOT peptide array binding signal intensity,CaMyo5,48
same,SPOT peptide array binding signal intensity,CaNbp2,45
same,SPOT peptide array binding signal intensity,CaRvs167,0.667
same,SPOT peptide array binding signal intensity,CaRvs167-3,1
same,SPOT peptide array binding signal intensity,CaSho1,10.5
same,SPOT peptide array binding signal intensity,CaSla1-D1-D2,49
same,SPOT peptide array binding signal intensity,CaSla1-D3,30
same,SPOT peptide array binding signal intensity,ScAbp1,≤ 0
same,SPOT peptide array binding signal intensity,ScBbc1,≤ 0
same,SPOT peptide array binding signal intensity,ScBem1-D1,≤ 0
same,SPOT peptide array binding signal intensity,ScBzz1-D1,274
same,SPOT peptide array binding signal intensity,ScBzz1-D2,22
same,SPOT peptide array binding signal intensity,ScCyk3,≤ 0
same,SPOT peptide array binding signal intensity,ScFus1,≤ 0
same,SPOT peptide array binding signal intensity,ScHof1,1
same,SPOT peptide array binding signal intensity,ScHse1,21.5
same,SPOT peptide array binding signal intensity,ScLsb1,≤ 0
same,SPOT peptide array binding signal intensity,ScLsb2,≤ 0
same,SPOT peptide array binding signal intensity,ScLsb3,≤ 0
same,SPOT peptide array binding signal intensity,ScLsb4,≤ 0
same,SPOT peptide array binding signal intensity,ScMyo3,771
same,SPOT peptide array binding signal intensity,ScMyo5,343
same,SPOT peptide array binding signal intensity,ScNbp2,47.5
same,SPOT peptide array binding signal intensity,ScPex13,80
same,SPOT peptide array binding signal intensity,ScRvs167,≤ 0
same,SPOT peptide array binding signal intensity,ScSho1,18
same,SPOT peptide array binding signal intensity,ScSla1-D1-D2,≤ 0
same,SPOT peptide array binding signal intensity,ScSla1-D3,11.5
same,SPOT peptide array binding signal intensity,SpAbp1-D1,≤ 0
same,SPOT peptide array binding signal intensity,SpBbc1,≤ 0
same,SPOT peptide array binding signal intensity,SpBzz1-D1,548
same,SPOT peptide array binding signal intensity,SpBzz1-D2,7.25
same,SPOT peptide array binding signal intensity,SpCyk3,4
same,SPOT peptide array binding signal intensity,SpHof1,1.25
same,SPOT peptide array binding signal intensity,SpHof1-2,4
same,SPOT peptide array binding signal intensity,SpHof1-3,0.5
same,SPOT peptide array binding signal intensity,SpHse1,94
same,SPOT peptide array binding signal intensity,SpLsb1,1
same,SPOT peptide array binding signal intensity,SpLsb4,≤ 0
same,SPOT peptide array binding signal intensity,SpMyo1,468
same,SPOT peptide array binding signal intensity,SpNbp2,≤ 0
same,SPOT peptide array binding signal intensity,SpPex13,≤ 0
same,SPOT peptide array binding signal intensity,SpRvs167,2
same,SPOT peptide array binding signal intensity,SpSla1-D1-D2,≤ 0
same,SPOT peptide array binding signal intensity,SpSla1-D3,≤ 0
MSPLGAPPPPPHKDH,SPOT peptide array binding signal intensity,AgAbp1,≤ 0
same,SPOT peptide array binding signal intensity,AgBbc1,≤ 0
same,SPOT peptide array binding signal intensity,AgBem1-D1,≤ 0
same,SPOT peptide array binding signal intensity,AgBzz1-D1,6.5
same,SPOT peptide array binding signal intensity,AgBzz1-D2,9
same,SPOT peptide array binding signal intensity,AgCyk3,1
same,SPOT peptide array binding signal intensity,AgFus1,1.5
same,SPOT peptide array binding signal intensity,AgHof1,≤ 0
same,SPOT peptide array binding signal intensity,AgHse1,23
same,SPOT peptide array binding signal intensity,AgLsb1,≤ 0
same,SPOT peptide array binding signal intensity,AgLsb4,≤ 0
same,SPOT peptide array binding signal intensity,AgMyo5,449
same,SPOT peptide array binding signal intensity,AgNbp2,5
same,SPOT peptide array binding signal intensity,AgRvs167,1
same,SPOT peptide array binding signal intensity,AgSho1,4
same,SPOT peptide array binding signal intensity,AgSla1-D1-D2,2
same,SPOT peptide array binding signal intensity,AgSla1-D3,≤ 0
same,SPOT peptide array binding signal intensity,CaAbp1-D1,≤ 0
same,SPOT peptide array binding signal intensity,CaAbp1-D2,≤ 0
same,SPOT peptide array binding signal intensity,CaBbc1,0.5
same,SPOT peptide array binding signal intensity,CaBem1-D1,≤ 0
same,SPOT peptide array binding signal intensity,CaBzz1-D1,10
same,SPOT peptide array binding signal intensity,CaBzz1-D2,3.25
same,SPOT peptide array binding signal intensity,CaCyk3,≤ 0
same,SPOT peptide array binding signal intensity,CaFus1,42
same,SPOT peptide array binding signal intensity,CaHof1,0.75
same,SPOT peptide array binding signal intensity,CaHse1,5.75
same,SPOT peptide array binding signal intensity,CaLsb1,0.75
same,SPOT peptide array binding signal intensity,CaLsb4,≤ 0
same,SPOT peptide array binding signal intensity,CaMyo5,46.5
